Source: PubChem BioAssay (several laboratories)
EBV LMP1 NFkB = EBV LMP1-driven NF-kappaB luciferase reporter inhibitors, primary screen, cell-based, luminescence, single point. LMP1-induced NF-kappaB luciferase reporter cells. inhibition, % at 12.5 µM. 0.69% of 350,000 active. AID 504558, 2011; in the data active means inhibition above about 41%; inconclusive means no clear call, values can overlap the other calls;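 further: 0% = neutral control wells and 100% = reference inhibitor control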
TWEAK-Fn14 inh = inhibitors of TWEAK-Fn14 signaling, primary screen, luciferase reporter cells, uHTS. TWEAK-stimulated Fn14 reporter cells, luciferase luminescence, 8 h. inhibition, % at 10 µM. 2% of 360,000 active. AID 1159606, 2016; in the data active means inhibition above about 50%
EWS-Fli inh = EWS/Fli-driven NR0B1 reporter inhibitors, primary screen, A673 cells, NR0B1 luciferase, luminescence, MLPCN library; viability-normalised; inhibition, % at 12.6 µM; 0.67% of 350,000 active;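 active means mean inhibition of at least 50% after viability correction, with every replicate also passing that limit; inconclusive means mean reaches 50% but only one of two replicates passes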;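 further: firefly luciferase signal divided by Alamar Blue viability fluorescence both relative to DMSO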
TROY signal inh = inhibitors of TROY-driven NF-kB signaling, primary screen, Q293 LMP1-TROYcd cells, NF-kB luciferase, uHTS | Q293 LMP1-TROYcd NF-kB luciferase reporter, 4 h | AID 1347056, 2019 | 0.98% of 360,000 active | inhibition, % at 10 µM;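 active means compounds whose plate-normalised and pattern-corrected inhibition of the luciferase reporter signal at the single screening dose is 50% or more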
LGR2 antag = inhibitors of bursicon-induced LGR2 CRE-luciferase signal, primary screen, cell-based, HEK293, CRE-luciferase reporter, bursicon stimulation. Drosophila bursicon receptor LGR2 (rickets). bursicon-stimulated, 4 h. inhibition, % at 9.99 µM. 0.35% of 380,000 active;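 active means drop in luminescence signal, shown as inhibition above about 50% in the replicate tests, limit read from the data, passing the limit was not always enough; inconclusive means probably only some replicates passing the limit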;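 further: agonist challenge used bursicon conditioned medium at about half maximal strength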
PAX8 inh HTS = inhibitors of PAX8-driven TPO luciferase reporter, primary screen, RMG-I cells, single concentration | AID 652154, 2013 | 1.2% of 360,000 active | inhibition, % at 12.6 µM | SteadyGlo, 24 h;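 active means mean replicate inhibition at least 60% with every replicate also reaching 60%; inconclusive means only one of the two criteria is met; inactive means mean below 60% and not all replicates reaching 60%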;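 further: luciferase light reporting Pax8 driven TPO promoter activity; plate controls were median of neutral control wells for no effect and mitoxantrone controls for full effect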
The depositor's hits bear a star. Shown are actives, neighbours in structure and some others; about 3.2% of the full set was active somewhere.

Results for Cc1ccccc1NC(=O)/C=C/c1ccc([N+](=O)[O-])s1 ?
EBV LMP1 NFkB: -17; TWEAK-Fn14 inh: 95*; TROY signal inh: -34

Results for O=C(O)c1ccc(-n2c(O)c(C=C3N=c4ccccc4=N3)sc2=S)cc1 ?
EBV LMP1 NFkB: -7; TWEAK-Fn14 inh: 54*; EWS-Fli inh: 8; TROY signal inh: -7; LGR2 antag: 2; PAX8 inh HTS: -8

Results for Cc1ccc(C(=O)C[n+]2cccc3ccccc32)cc1 ?
EBV LMP1 NFkB: 4; TWEAK-Fn14 inh: 32; TROY signal inh: 50*; PAX8 inh HTS: 20

What do the screens show for `CCOc1cc(Br)cc(/C=N/NC(=O)c2cccnc2)c1O`?
EBV LMP1 NFkB: 68*; TWEAK-Fn14 inh: -3; EWS-Fli inh: 3; TROY signal inh: -15; LGR2 antag: 24; PAX8 inh HTS: 32

Results for COc1cccc(-c2cnc3c(c2)C(=O)N([C@H](C)CO)C[C@H](C)[C@@H](CN(C)Cc2ccc(F)cc2)O3)c1 ?
EWS-Fli inh: -1; LGR2 antag: -4

What do the screens show for `Cc1ccc(-c2nn(-c3ccccc3)cc2/C=C/C(=O)OCC(=O)NC2CC2)o1`?
EBV LMP1 NFkB: 8; TWEAK-Fn14 inh: 26; EWS-Fli inh: -2; TROY signal inh: 56*; LGR2 antag: 43; PAX8 inh HTS: 1

Results for C#CCOC(=O)c1ccccc1C(=O)OCC#C ?
EBV LMP1 NFkB: -7; TWEAK-Fn14 inh: -4; TROY signal inh: 5; LGR2 antag: 12

Results for CCOC(=O)c1ccc(Oc2cn[nH]c2-c2ccc(O)cc2O)cc1 ?
EBV LMP1 NFkB: 0; TWEAK-Fn14 inh: 12; EWS-Fli inh: 8; TROY signal inh: 35; LGR2 antag: 3; PAX8 inh HTS: -20

Results for FC(F)Sc1ccc(NC(=S)NCc2ccccc2)cc1 ?
EBV LMP1 NFkB: -3; TWEAK-Fn14 inh: 19; EWS-Fli inh: -19; TROY signal inh: 37; LGR2 antag: -17; PAX8 inh HTS: -23

How did C[C@@H]1CN([C@@H](C)CO)C(=O)c2cc(NC(=O)Nc3ccc(C(F)(F)F)cc3)ccc2O[C@@H](C)CCCCO[C@@H]1CN(C)CC1CCCCC1 do in these assays?
EWS-Fli inh: -12; LGR2 antag: 9; PAX8 inh HTS: 108*

What do the screens show for `FC(F)(F)c1cnc(NNC(=S)Nc2ccc(Cl)cc2)c(Cl)c1`?
EBV LMP1 NFkB: 31; TWEAK-Fn14 inh: 61*; TROY signal inh: 59*; LGR2 antag: 49; PAX8 inh HTS: 76*

What do the screens show for `CC(NC(=O)c1ccc(Br)cc1)c1ccc2c(c1)CCCC2` (stereo not given)?
EBV LMP1 NFkB: -5; TWEAK-Fn14 inh: 23; TROY signal inh: 17; LGR2 antag: 39; PAX8 inh HTS: 22

What do the screens show for `COc1ccccc1NC(=O)Cc1cccc2ccccc12`?
EBV LMP1 NFkB: 0; TWEAK-Fn14 inh: -6; EWS-Fli inh: 3; TROY signal inh: 13; LGR2 antag: 1; PAX8 inh HTS: 2

How did C[C@@H]1CN([C@@H](C)CO)C(=O)Cc2cc(NC(=O)Nc3ccccc3)ccc2O[C@H]1CN(C)Cc1ccc(-c2ccccc2)cc1 do in these assays?
EWS-Fli inh: 10; LGR2 antag: 18; PAX8 inh HTS: 68*

How did O=c1cc(C(Cl)(Cl)Cl)oc2c1ccc1ccccc12 do in these assays?
EBV LMP1 NFkB: 29; TWEAK-Fn14 inh: 56*; TROY signal inh: 49; PAX8 inh HTS: 98*

Results for CCOC(=O)c1ccc(NC(C)=O)c([N+](=O)[O-])c1 ?
EBV LMP1 NFkB: -5; TWEAK-Fn14 inh: 59*; EWS-Fli inh: -7; TROY signal inh: 69*; LGR2 antag: -7; PAX8 inh HTS: -13

How did C[C@H]1CCCCO[C@H](CN(C)Cc2ccc(C(F)(F)F)cc2)[C@@H](C)CN([C@@H](C)CO)C(=O)c2cc(NS(=O)(=O)c3ccccc3)ccc2O1 do in these assays?
EWS-Fli inh: 15; LGR2 antag: 19; PAX8 inh HTS: 65*

Results for CC(=O)N1C[C@H]2[C@@H](c3ccccc31)[C@@H](CO)N2S(=O)(=O)c1ccccc1 ?
EWS-Fli inh: -1; LGR2 antag: 1; PAX8 inh HTS: -14

Results for CC(C)n1cnc2c(Nc3cccc(Cl)c3)nc(NCCCO)nc21 ?
EBV LMP1 NFkB: -3; TWEAK-Fn14 inh: 38; EWS-Fli inh: -14; TROY signal inh: 30; LGR2 antag: -13; PAX8 inh HTS: 13

What do the screens show for `COc1ccc(-n2nnnc2S(=O)(=O)CC(=O)N2CCCCC2)cc1`?
EBV LMP1 NFkB: 61*; TWEAK-Fn14 inh: 96*; EWS-Fli inh: -1; TROY signal inh: 57*; LGR2 antag: 99*; PAX8 inh HTS: 43

How did COc1ccc(/C=N/Nc2nccnc2Cl)c(OC)c1 do in these assays?
EBV LMP1 NFkB: -19; TWEAK-Fn14 inh: 7; EWS-Fli inh: -116; TROY signal inh: -34; LGR2 antag: -22; PAX8 inh HTS: -103

What do the screens show for `CCC(=O)Nc1cccc(C(=O)/C=C/c2cccs2)c1`?
EBV LMP1 NFkB: 7; TWEAK-Fn14 inh: 40; EWS-Fli inh: -34; TROY signal inh: -35; LGR2 antag: -34; PAX8 inh HTS: -97

How did COC(=O)c1cc(NC(=O)CN(C)Cc2ccccc2)cc(C(=O)OC)c1 do in these assays?
EBV LMP1 NFkB: -6; TWEAK-Fn14 inh: 86*; EWS-Fli inh: 4; TROY signal inh: 14; LGR2 antag: 0; PAX8 inh HTS: 7

How did O=C(O)c1ccccc1N/N=C\c1ccnc2ccccc12 do in these assays?
EBV LMP1 NFkB: 39; TWEAK-Fn14 inh: 90*; TROY signal inh: 48

What do the screens show for `CCN(CC)C1CCCCC1NS(=O)(=O)c1ccc(Cl)cc1` (stereo not given)?
EBV LMP1 NFkB: 52*; TWEAK-Fn14 inh: 7; EWS-Fli inh: 0; TROY signal inh: -12; LGR2 antag: 5; PAX8 inh HTS: 9

Results for COc1ccc(C(=O)Nn2c(SCC(=O)c3ccccc3)nc3ccccc3c2=O)cc1 ?
EBV LMP1 NFkB: 17; TWEAK-Fn14 inh: 92*; TROY signal inh: 80*

Results for COc1ccc(S(=O)(=O)N2c3ccccc3OCC2C)cc1 (stereo not given) ?
EBV LMP1 NFkB: 9; TWEAK-Fn14 inh: 9; EWS-Fli inh: 74*; TROY signal inh: 26; LGR2 antag: -2; PAX8 inh HTS: 52

Results for CCc1cc2c(=O)c(-c3ccc4c(c3)OCO4)coc2c(CN(C)C)c1O ?
EBV LMP1 NFkB: 0; TWEAK-Fn14 inh: -12; EWS-Fli inh: 15; TROY signal inh: 36; LGR2 antag: 4; PAX8 inh HTS: -14
